Assay results as given in PubChem BioAssay.
Activity calls are given as the source filed them.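 How the source made its calls: active means thallium flux through the channel raised or lowered by more than 3 SD from vehicle-only wells, actives on both sides; inactive means the rest.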

Columns and labels:
Assay in all cases: BK channel mutant inhibitors and activators – cell-based, U2OS BacMam, thallium flux, beta subunits, selectivity assay, profiling panel (AID 1259406);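 further: initial slope of Thallos dye fluorescence rise after thallium is added; log ratio against the mean of 0.3% DMSO vehicle wells on the same plate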
F380Y = settings: U2OS BacMam BK variants, at 30 µM
F380Y/beta1 = settings: U2OS BacMam BK variants, at 30 µM
F380Y/beta2Delta = settings: U2OS BacMam BK variants, at 30 µM
F380Y/beta4 = settings: U2OS BacMam BK variants, at 30 µM
[1] = molecular target: Calcium-activated potassium channel subunit alpha-1 (Homo sapiens) + Leucine-rich repeat-containing protein 26 (Homo sapiens) (UniProt Q12791+Q2I0M4); settings: U2OS BacMam BK variants, F380Y/Slo1WT/gamma1, at 30 µM
R275C = settings: U2OS BacMam BK variants, at 30 µM
R275C/beta1 = settings: U2OS BacMam BK variants, at 30 µM
R275C/beta2Delta = settings: U2OS BacMam BK variants, at 30 µM
R275C/beta4 = settings: U2OS BacMam BK variants, at 30 µM
R275C/Slo1WT/beta2 = settings: U2OS BacMam BK variants, at 30 µM

Measured: log fold change Tl+ flux

Sequence of Calcium-activated potassium channel subunit alpha-1 (Homo sapiens) + Leucine-rich repeat-containing protein 26 (Homo sapiens) (Q2I0M4 whole entry, looked up, one chain of several): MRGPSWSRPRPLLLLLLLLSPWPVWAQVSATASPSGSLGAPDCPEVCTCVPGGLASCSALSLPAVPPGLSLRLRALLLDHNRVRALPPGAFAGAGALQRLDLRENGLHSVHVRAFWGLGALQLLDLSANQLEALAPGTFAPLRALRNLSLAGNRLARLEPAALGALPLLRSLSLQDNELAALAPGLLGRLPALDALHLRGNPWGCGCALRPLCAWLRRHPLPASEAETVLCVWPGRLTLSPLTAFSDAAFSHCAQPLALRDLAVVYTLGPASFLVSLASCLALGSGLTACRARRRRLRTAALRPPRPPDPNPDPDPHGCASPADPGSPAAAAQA

CCOC(=O)CSc1nnc(OCC)n1-c1ccccc1
inactive: F380Y -0.0276 | F380Y/beta1 -0.00436 | F380Y/beta2Delta 0.0123 | F380Y/beta4 -0.00338 | [1] 0.0529 | R275C -0.0234 | R275C/beta1 0.0181 | R275C/beta2Delta -0.0101 | R275C/beta4 -0.0109 | R275C/Slo1WT/beta2 0.0084

CCN1CCC(O)(C#Cc2ccccc2)CC1
inactive: F380Y -0.00462 | F380Y/beta1 0.0157 | F380Y/beta2Delta -0.0113 | F380Y/beta4 -0.0547 | [1] 0.00398 | R275C -0.00643 | R275C/beta1 0.0179 | R275C/beta2Delta 0.0235 | R275C/beta4 -0.01 | R275C/Slo1WT/beta2 0.0236

O=C(CNc1cc(C(F)(F)F)cc(C(F)(F)F)c1)c1ccc(Cl)cc1
inactive: F380Y -0.0386 | F380Y/beta1 0.0507 | F380Y/beta2Delta -0.00515 | F380Y/beta4 -0.0229 | [1] -0.0851 | R275C 0.0058 | R275C/beta1 0.0119 | R275C/beta2Delta 0.000503 | R275C/beta4 0.0102 | R275C/Slo1WT/beta2 0.0351

CSc1nnc(SCC(=O)c2ccc3c(c2)OCCO3)s1
inactive: F380Y -0.00388 | F380Y/beta1 -0.019 | F380Y/beta2Delta -0.0362 | F380Y/beta4 -0.049 | [1] -0.0346 | R275C -0.06 | R275C/Slo1WT/beta2 -0.0418
active: R275C/beta1 -0.119 | R275C/beta2Delta -0.146 | R275C/beta4 -0.0816

O=C(Nc1c(S(=O)(=O)c2ccccc2)csc1Br)c1ccccc1Cl
inactive: F380Y -0.0373 | F380Y/beta1 0.0138 | F380Y/beta2Delta -0.0509 | F380Y/beta4 0.0338 | [1] 0.0104 | R275C -0.0217 | R275C/beta1 0.0155 | R275C/beta2Delta -0.0307 | R275C/beta4 0.00756 | R275C/Slo1WT/beta2 0.0177

O=C(c1ccccc1)c1c(Cl)cc(C(F)(F)F)cc1Cl
inactive: F380Y -0.0258 | F380Y/beta1 0.0352 | F380Y/beta2Delta 0.0614 | F380Y/beta4 0.0559 | [1] 0.0324 | R275C 0.00162 | R275C/beta1 0.0087 | R275C/beta2Delta 0.0434 | R275C/beta4 0.000317 | R275C/Slo1WT/beta2 0.0159

Cc1nn(-c2ccccc2)nc1C(=O)NNC(=O)CSCc1cccc2ccccc12
active: R275C/beta4 0.097
inactive: F380Y 0.029 | F380Y/beta1 0.0449 | F380Y/beta2Delta 0.0266 | F380Y/beta4 -0.00465 | [1] -0.0205 | R275C 0.0152 | R275C/beta1 0.0429 | R275C/beta2Delta -0.0226 | R275C/Slo1WT/beta2 0.0123

CCc1[nH]c(=S)[nH]c(=O)c1C#N
inactive: F380Y -0.0598 | F380Y/beta1 0.0419 | F380Y/beta2Delta 0.0255 | F380Y/beta4 0.0765 | [1] 0.0111 | R275C 0.0263 | R275C/beta1 -0.0177 | R275C/beta2Delta 0.00491 | R275C/beta4 0.0228 | R275C/Slo1WT/beta2 0.0561

O=S(=O)(Oc1ccc(F)cc1F)c1cccc(S(=O)(=O)Oc2ccc(F)cc2F)c1
inactive: F380Y/beta1 -0.0152 | F380Y/beta2Delta 0.00173 | R275C/beta2Delta -0.0138 | R275C/Slo1WT/beta2 -0.0996
active: F380Y -0.193 | F380Y/beta4 -0.485 | [1] -0.264 | R275C -0.229 | R275C/beta1 -0.209 | R275C/beta4 -0.144

Cc1ccccc1S(=O)(=O)NCc1ccc(N2CCN(C)CC2)cc1
inactive: F380Y -0.0156 | F380Y/beta1 -0.00969 | F380Y/beta2Delta 0.0214 | F380Y/beta4 0.0231 | [1] 0.0153 | R275C -0.00175 | R275C/beta1 0.0272 | R275C/beta2Delta 0.0013 | R275C/beta4 0.0244 | R275C/Slo1WT/beta2 -0.0187

COc1ccccc1NC(=S)NNC(=O)CSc1ccccc1[N+](=O)[O-]
inactive: F380Y 0.0388 | F380Y/beta1 0.0156 | F380Y/beta2Delta 0.0403 | F380Y/beta4 0.0916 | [1] 0.0332 | R275C -0.0193 | R275C/beta1 0.0469 | R275C/beta2Delta 0.064 | R275C/beta4 0.00382 | R275C/Slo1WT/beta2 -0.0222

COc1ccc(C(C)=NO)cc1CN1CCCC1
inactive: F380Y 0.00748 | F380Y/beta1 0.0291 | F380Y/beta2Delta 0.0236 | F380Y/beta4 0.062 | [1] 0.0507 | R275C 0.0203 | R275C/beta1 0.0511 | R275C/beta2Delta -0.0181 | R275C/beta4 -0.0237 | R275C/Slo1WT/beta2 0.0863

C=CCNC(SC)=C(C#N)C(N)=O
inactive: F380Y -0.000365 | F380Y/beta1 -0.02 | F380Y/beta2Delta 0.0377 | F380Y/beta4 -0.0612 | [1] 0.0338 | R275C -0.0174 | R275C/beta1 -0.038 | R275C/beta2Delta 0.00669 | R275C/beta4 -0.0131 | R275C/Slo1WT/beta2 -0.00229

CN(C)c1ccc(C=NNC(N)=S)c(Cl)c1
inactive: R275C/beta2Delta -0.0612
active: F380Y 0.178 | F380Y/beta1 0.329 | F380Y/beta2Delta 0.177 | F380Y/beta4 0.174 | [1] -0.221 | R275C -0.509 | R275C/beta1 -0.285 | R275C/beta4 -0.244 | R275C/Slo1WT/beta2 -0.154

COCCCNC(=O)C(C#N)=CN(C)C
active: F380Y/beta2Delta -0.103
inactive: F380Y -0.062 | F380Y/beta1 -0.0601 | F380Y/beta4 0.0041 | [1] -0.0197 | R275C -0.0308 | R275C/beta1 -0.0584 | R275C/beta2Delta -0.0395 | R275C/beta4 -0.0325 | R275C/Slo1WT/beta2 0.0541

CC(C)(C)NC(=S)NNc1c(Cl)cncc1Cl
inactive: F380Y -0.00302 | F380Y/beta1 -0.0136 | F380Y/beta2Delta -0.0137 | F380Y/beta4 -0.0352 | [1] -0.035 | R275C 0.0328 | R275C/beta1 0.0635 | R275C/beta2Delta 0.00425 | R275C/beta4 -0.00379 | R275C/Slo1WT/beta2 0.0133

Cc1cnc(N)c(C)n1
inactive: F380Y 0.0781 | F380Y/beta1 0.0374 | F380Y/beta2Delta 0.0872 | F380Y/beta4 -0.0219 | [1] 0.00805 | R275C -0.0212 | R275C/beta1 -0.0766 | R275C/beta2Delta 0.039 | R275C/beta4 -0.0212 | R275C/Slo1WT/beta2 0.0123

O=[N+]([O-])c1cnc(Sc2nccc(-c3cccnc3)n2)s1
inactive: F380Y -0.00331 | F380Y/beta1 0.0246 | F380Y/beta2Delta -0.0191 | F380Y/beta4 0.00729 | [1] -0.074 | R275C 0.0275 | R275C/beta1 0.026 | R275C/beta2Delta -0.0186 | R275C/beta4 0.0146 | R275C/Slo1WT/beta2 -0.0189

O=C(NC(=O)N1CCCCC1)c1cc(Br)cc(Br)c1
active: F380Y -0.337 | F380Y/beta1 -0.109 | F380Y/beta2Delta -0.277 | [1] -0.127 | R275C -0.145
inactive: F380Y/beta4 -0.0283 | R275C/beta1 -0.0155 | R275C/beta2Delta -0.0701 | R275C/beta4 -0.0253 | R275C/Slo1WT/beta2 -0.0054

CC(C)(C)c1cc(-c2nc(-c3ccc(C(F)(F)F)cc3)no2)n(Cc2ccccc2)n1
inactive: F380Y -0.0279 | F380Y/beta1 -0.0164 | F380Y/beta2Delta -0.0472 | F380Y/beta4 0.0114 | [1] -0.0649 | R275C 0.0485 | R275C/beta1 -0.0238 | R275C/beta2Delta -0.0138 | R275C/beta4 0.0105 | R275C/Slo1WT/beta2 0.0318

COc1cc(NC(=S)Nc2cccc(C)n2)c(OC)cc1Cl
inactive: F380Y 0.00134 | F380Y/beta1 -0.00183 | F380Y/beta2Delta 0.043 | F380Y/beta4 0.0519 | [1] -0.00641 | R275C 0.00398 | R275C/beta1 -0.033 | R275C/beta2Delta 0.0321 | R275C/beta4 -0.0698 | R275C/Slo1WT/beta2 -0.00284

CCc1ccc(C(=O)Nc2cccc(S(N)(=O)=O)c2)cc1
inactive: F380Y -0.0133 | F380Y/beta1 -0.00607 | F380Y/beta2Delta -0.0279 | F380Y/beta4 0.0112 | [1] 0.028 | R275C -0.00467 | R275C/beta1 -0.00416 | R275C/beta2Delta -0.0306 | R275C/beta4 0.0218 | R275C/Slo1WT/beta2 0.0201

CN(Cc1nnc(-c2ccc3ccccc3c2)o1)c1nnc(C(F)(F)F)s1
inactive: F380Y 0.00202 | F380Y/beta1 0.0221 | F380Y/beta2Delta 0.0123 | F380Y/beta4 -0.0118 | [1] -0.0041 | R275C 4.3e-05 | R275C/beta1 -0.0299 | R275C/beta2Delta -0.000282 | R275C/beta4 -0.0251 | R275C/Slo1WT/beta2 0.0181

CCSc1ccc(-c2noc(C(C)(C)C)n2)cn1
inactive: F380Y 0.0439 | F380Y/beta1 0.0323 | F380Y/beta2Delta -0.00176 | F380Y/beta4 0.0153 | [1] -0.00182 | R275C 0.0189 | R275C/beta1 0.0241 | R275C/beta2Delta -0.0201 | R275C/beta4 0.031 | R275C/Slo1WT/beta2 -0.00966

CCC(=NOc1ccc(C(F)(F)F)cn1)c1ccc(-c2ccccc2F)cc1
active: F380Y 0.147
inactive: F380Y/beta1 -0.0225 | F380Y/beta2Delta 0.0209 | F380Y/beta4 -0.0257 | [1] -0.0559 | R275C -0.0194 | R275C/beta1 0.00871 | R275C/beta2Delta 0.0154 | R275C/beta4 0.0265 | R275C/Slo1WT/beta2 -0.0112

O=C1CSCC(=O)N1c1csc(C(F)(F)F)c1-c1ccccc1
inactive: F380Y -0.0223 | F380Y/beta2Delta -0.00325 | F380Y/beta4 0.0035 | [1] 0.0169 | R275C 0.0132 | R275C/beta2Delta 0.0241 | R275C/Slo1WT/beta2 -0.00785
active: F380Y/beta1 0.0869 | R275C/beta1 0.122 | R275C/beta4 0.11
